Source: PubChem BioAssay (National Center for Advancing Translational Sciences (NCATS))
Only some compounds are listed: those with a hit (about 7.3% of all), similar ones and a draw of the others.
p53 reactivator: qHTS assay for re-activators of p53 using a Luc reporter; H1299 p53-A138V BP100-luciferase reporter, luminescence, 24 h; Potency, µM (doses to about 92.2 µM), for the others: at the top dose activity change, positive = activation, hits mostly activators; 0.063% of 320,000 active; AID 504706, 2011; further: % of control where 0% means no effect; nearly all actives have a fitted effect of over 45% in size
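p53-null H1299 cells stably carrying temperature-sensitive p53-A138V and a BP100-luciferase reporter were pinned with compounds (4-point, 1:5 series) and held 24 hrs at 37 deg C. Luminescence was read 10 min after detection reagent.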
Rab9 promoter act: qHTS Assay for Rab9 Promoter Activators; AID 485297, 2010; Potency, µM (highest dose often 9.22 µM), without a hit: at the highest dose activation, negative = inhibition, hits mostly activators; 2.8% of 320,000 active; Huh7 Rab9 promoter-luciferase reporter, luminescence, 24 h; further: % of control where 0% means no effect; nearly all actives have a fitted effect of over 60% in size
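Luminescence from Amplite-detected luciferase (10 minutes, ambient) reports Rab9 promoter activation. Before that, stable Rab9-luciferase Huh7 cells (1500/well, reduced-serum OP-MEM I plus 10% FBS) were exposed to compound for 24 hours at 37C.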
FLuc counter: qHTS profiling assay for firefly luciferase inhibitor/activator using purifed enzyme and Km concentrations of substrates (counterscreen for miR-21 project). Luciferin 4-monooxygenase (Photinus pyralis), P08659. purified FLuc, Km substrates, luminescence inhibition. Potency, µM (series often up to 57.5 µM), without a hit: at the highest dose activity change, negative = inhibition, usual class: inhibitors. 6.9% of 360,000 active;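 further: plate controls were vehicle for no effect and reference inhibitor for full effect; nearly all actives have a fitted effect of over 55% in size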
Target sequence (P08659 whole entry, looked up): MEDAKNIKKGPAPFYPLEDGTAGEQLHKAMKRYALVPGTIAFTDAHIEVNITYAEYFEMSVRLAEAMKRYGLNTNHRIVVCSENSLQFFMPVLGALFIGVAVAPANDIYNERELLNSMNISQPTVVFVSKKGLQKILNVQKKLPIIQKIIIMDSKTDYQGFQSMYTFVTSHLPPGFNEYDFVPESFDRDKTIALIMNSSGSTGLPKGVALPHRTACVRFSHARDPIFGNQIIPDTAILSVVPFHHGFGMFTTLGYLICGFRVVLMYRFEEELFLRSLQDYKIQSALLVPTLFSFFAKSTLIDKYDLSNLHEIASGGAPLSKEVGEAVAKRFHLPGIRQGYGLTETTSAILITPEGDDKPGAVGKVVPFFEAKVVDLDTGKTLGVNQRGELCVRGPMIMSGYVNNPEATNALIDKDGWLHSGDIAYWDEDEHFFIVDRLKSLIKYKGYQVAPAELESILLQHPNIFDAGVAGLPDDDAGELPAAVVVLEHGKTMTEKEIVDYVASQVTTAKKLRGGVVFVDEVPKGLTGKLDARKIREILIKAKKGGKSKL
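Purified P. pyralis luciferase, 10 nM final, with Km-level 10 uM D-luciferin and 10 uM ATP in 50 mM Tris acetate pH 7.5, 10 mM Mg acetate, 0.01% Tween-20, 0.05% BSA; 6-point qHTS titration about 60 µM downward; luminescence read.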
ELG1 genotoxic: qHTS screen for small molecules that induce genotoxicity in human embryonic kidney (HEK293T) cells expressing luciferase-tagged ELG1; Potency, µM (doses to about 46 µM), without a hit: at the top dose activity change, positive = activation, actives largely listed as activators; HEK293T ELG1-luciferase reporter, luminescence, 16 h; 1.3% of 330,000 active; further: % of control where 0% means no effect; nearly all actives have a fitted effect of over 60% in size
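Cells (2,000/well) expressing the ELG1-luciferase fusion are dosed by pin tool and kept 16 hr at 37 °C, 5% CO2. Signal comes from ONE-Glo luciferase reagent after 30 min at room temperature.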
NPC1 promoter act: qHTS Assay for NPC1 Promoter Activators; Huh7 NPC1 promoter luciferase reporter, 24 h; Potency, µM (doses to about 9.22 µM), for inactives: at the highest dose activation, usual class: activators; 2.4% of 320,000 active; AID 485313, 2010; further: % of control where 0% means no effect; nearly all actives have a fitted effect of over 60% in size
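Luminescence read-out of NPC1 promoter-driven luciferase in stably transfected Huh7 cells; compounds delivered in DMSO and left 24 h at 37C, 5% CO2, qHTS titration format.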
SMN2 splice up: qHTS Assay for Enhancers of SMN2 Splice Variant Expression. HEK293 SMN2-luciferase splicing reporter, luminescence, 30-36 h. Potency, µM (titrated, usually from 46.1 µM), without a hit: at the highest dose activity change, positive = activation, actives largely listed as activators. 2.8% of 210,000 active; further: % of control where 0% means no effect; nearly all actives have a fitted effect of over 55% in size
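qHTS luciferase splicing reporter: luminescence rises when SMN2 exon 7 is included in transfected HEK293 cells. Compound exposure lasted 30-36 h at 37C, with 4.5 mM final sodium butyrate as control, followed by a ONE-Glo read.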
Numbers without * were called inactive; ? = inconclusive; nt = not tested or not shown; [ ] = dose if it differs, or a comment. The call rests on the fitted dose curve; in most records, active means well fitted curve in the direction sought with a large enough effect; inconclusive means small, poorly fitted or top-dose-only effect, or another doubt; inactive means no such curve, though single readings can be large; an effect the other way counts as inactive or inconclusive. Potency means the concentration at half of the fitted maximal effect.

SMILES | p53 reactivator | Rab9 promoter act | FLuc counter | ELG1 genotoxic | NPC1 promoter act | SMN2 splice up
CC(C(=O)Nc1ccc(OC(F)(F)F)cc1)N1Cc2ccccc2C1=O (configuration not stated) | nt | nt | -7% | nt | nt | nt
CN(C)CN1C(=O)S/C(=C2/C(=O)N(CN(C)C)c3ccccc32)C1=O | nt | nt | nt | nt | nt | -2%[9.22 µM]
O=C(CCN1C(=O)/C(=C/c2ccccc2)SC1=S)Nc1cccnc1 | -2% | 3% | -10% | -1% | 0% | nt
CC(C)c1ccc(NC(=O)c2cc3c(=O)[nH]c4ccccc4c3n2C)cc1 | nt | nt | 2% | nt | nt | -1%
COc1ccccc1CNC(=O)CCn1c(=O)c2ccccc2n(CC(=O)Nc2cc(Cl)ccc2C)c1=O | nt | nt | 1% | nt | nt | 19%
Nc1ccc2c(c1)nnn2-c1ccccc1 | -5% | 25% | ? | 12% | ? | nt
O=C(N/N=C/c1cn(-c2ccccc2)nc1-c1ccc(F)cc1)c1ccc2c(c1)OCO2 | 2% | 0% | 4.3µM* | -3% | 4% | 8%
COc1cccc(-n2nnnc2SCC(=O)Nc2ccc(OC)cc2OC)c1 | nt | 1% | 0% | 2% | 0% | nt
COc1ccc(NC(=O)c2csc3c2CCCC3)cc1 | ? | 3.2µM* | 3µM* | ? | 2µM* | 13µM*
CC(C)Oc1cccc(C(=O)C2CCCN(C(=O)CCc3cnn(C)c3)C2)c1 (configuration not stated) | 7% | 3.5µM* | ? | ? | ? | nt
CCC1S/C(=N/C(=O)NC2CCCCC2)NC1=O (configuration not stated) | ? | ? | ? | ? | ? | 11µM*
CC(C)NC(=O)N(C)C[C@@H]1Oc2ccc(NC(=O)CCN3CCOCC3)cc2CC(=O)N([C@@H](C)CO)C[C@@H]1C | -2% | nt | nt | -2% | nt | nt
COc1ccc(N=C2SCC(=O)N2Cc2ccccc2)cc1 | -3% | -1% | -10% | 9% | -2% | -13%
O=C(CC(Nc1ccc(Cl)cc1Cl)C(=O)O)c1ccccc1 (configuration not stated) | 22% | 10% | 2.7µM* | 6.5µM* | 6% | nt
CCC(=O)NCCc1nc2cc(NC(=O)c3cccc([N+](=O)[O-])c3)ccc2n1C | 16% | 3.5µM* | ? | ? | ? | nt
COc1ccc(NC(=O)CSc2ccc(-c3cccs3)nn2)cc1 | nt | nt | -9% | nt | nt | nt
COc1ccc(-c2cc3c(=O)n(CC(=O)Nc4ccc(Br)c(C)c4)ccn3n2)cc1OC | nt | nt | 6% | nt | nt | nt
COc1ccc(-n2ncc3c(N4CCN(c5cccc(C)c5)C(C)C4)ncnc32)cc1 (configuration not stated) | nt | nt | -2% | nt | nt | nt
COC(=O)c1ccc(C23CC2(C(NP(=O)(c2ccccc2)c2ccccc2)c2ccccc2)C3)cc1 (configuration not stated) | nt | nt | nt | nt | nt | 3%
Cc1oc(-c2ccc(C(=O)NCCC(C)C)cc2)nc1CS(=O)(=O)c1ccccc1 | nt | nt | -3% | nt | nt | nt
On1c(-c2ccccc2)nc2ccc(Cl)cc21 | ? | ? | 17µM* | 8% | ? | 13µM*
O=C(Nc1c(C(=O)Nc2ccc(F)cc2)oc2ccccc12)c1cc2ccccc2o1 | nt | nt | 2.7µM* | nt | nt | 2%
CC1CCc2c(sc(NC(=O)c3ccc(Cn4cc([N+](=O)[O-])cn4)o3)c2C#N)C1 (configuration not stated) | 23% | 7% | 13µM* | 1% | 9% | 3%
O=C(O)c1c(-c2c3ccc(=O)cc-3oc3cc(O)ccc23)cc2ccccc2c1-c1ccccc1 | nt | nt | nt | nt | nt | 2%[9.22 µM]
Cc1ccc(NC(=O)c2scc3c2CCCC3)cc1 | ? | 1.8µM* | 0.48µM* | 1.8µM* | 4µM* | 1.4µM*
SMILES | p53 reactivator | Rab9 promoter act | FLuc counter | ELG1 genotoxic | NPC1 promoter act | SMN2 splice up
CCN(CC)c1ccc2cc(C(N)=O)c(=N)oc2c1 | -3% | 12% | 24µM* | ? | 3% | 17%
CCOC(=O)C1CCCN(C(=O)/C=C/c2ccc(Cl)cc2)C1 (configuration not stated) | 2% | 3% | -20% | -1% | 0% | -6%
CCCCN(C)CCCNC(=O)C1CCN(c2nc3ccc(CC)cc3s2)CC1 | nt | nt | 15µM* | nt | nt | -8%
Cc1ccc(CSc2nc3ccncc3n2CC(=O)Nc2cc(C)cc(C)c2)cc1 | 15% | ? | 1.5µM* | ? | 28% | ?
CC1CCOC(c2coc3ccccc3c2=O)O1 (configuration not stated) | ? | ? | 13µM* | ? | ? | 10µM*
Cc1cccc(NC(=O)Cn2ccn(-c3ccc4c(c3)OCCO4)c(=O)c2=O)c1 | -8% | 2% | -9% | 10% | 1% | nt
N#C/C(C(N)=O)=c1/ccc2c(c1)N1C3=C(CCCC3)CC3CCCCC31N=2 (configuration not stated) | 0% | -6% | 8.5µM* | -28% | -10% | -15%
OC(c1ccc(Cl)cc1)C(O)c1nc2ccccc2[nH]1 (configuration not stated) | 0% | -5% | -1% | -2% | -1% | -9%
COCCCN1C(=O)c2ccc(C(=O)Nc3ccc(OC)cc3)cc2C1=O | 21% | 17% | 8.5µM* | 8% | -5% | 1%
CCOc1cc(NC(=S)NCC2CCCO2)c(OCC)cc1NC(=O)c1ccc(F)cc1 (configuration not stated) | -8% | -6% | 27µM* | -2% | -5% | nt
CCOC(=O)Cc1csc(NC(=O)c2ccc(Br)s2)n1 | 2% | 12% | 24µM* | -9% | 1% | -6%
CN=Cc1sc2ccccc2c1O | ? | 4% | -18% | 1% | 1% | -11%
COC(=O)N1CC=CC1(C)C(=O)O (configuration not stated) | nt | nt | nt | nt | nt | -2%
COc1cc(/C=C2\CCC/C(=C\c3ccc(O)c(OC)c3)C2=O)ccc1O | -15% | -13% | 19µM* | -11% | -4% | nt
Cn1cc(C(=O)Nc2cccc(F)c2)cn1 | 4% | 12% | 0% | 5% | 10% | 9%
N#CCCN(C(=O)COC(=O)CCc1c[nH]c2ccccc12)c1ccccc1 | 0% | -2% | 5% | -4% | -1% | nt
CCN(CC)S(=O)(=O)c1ccc(N2CCOCC2)c(NC(=O)COc2ccc(C#N)cc2)c1 | -1% | -3% | 15µM* | -7% | -5% | nt
CC(=NNC(=O)c1cccs1)c1ccc2c(c1)OCCO2 | ? | nt | nt | 16µM* | nt | nt
CN=c1scc(-c2ccc(Br)cc2)n1C | 9% | -5% | -17% | 1% | 1% | -5%
COc1cccc(NC(=O)Cn2c(=O)n(CCCCC(=O)NCCc3ccccc3)c(=O)c3ccccc32)c1 | nt | nt | -5% | nt | nt | -3%
CC1CN(C(=O)CSc2nnc(NC(=O)NC(C)(C)C)s2)CC(C)O1 (configuration not stated) | 4% | -4% | 24µM* | 4% | -1% | nt
COc1cc2ccccc2cc1C(=O)Nc1ccc(CN2CCOCC2)cc1 | 6% | 19% | 15µM* | -11% | 19% | nt
Cc1ccc(-c2nnc(SCC(=O)Nc3ccccc3F)o2)cc1 | -15% | ? | ? | 0.16µM* | ? | -65%
